Where “and” joins values, the source holds several entries; their conditions need not be identical. Equal entries are not always repeated. More than one record can exist for a structure, and the calls need not agree. Calls of active or inactive are those of the source. Rule for the calls: active = hit-call score of the fitted dose curve at least 0.9, where 1 is the maximum; inactive = score below 0.9.
read-out: Interleukin 17A (IL17A), IL17A (gene 3605); assay: BSK_BT_xIL17A: BioMAP Diversity Plus: BT Assay for Interleukin 17A (IL17A) Biomarker Activity (AID 2284229); conditions: primary human B cells with PBMC
Description: BSK_BT is a cell-based, multiplexed-readout assay that uses B cell and peripheral blood mononuclear cells, a human vascular primary cell co-culture, with measurements taken at 24 hours after chemical dosing in a microplate: 96-well plate.BSK_BT_xIL17A is an assay component measured in the BSK_BT assay. It measures secreted IL-17A related to regulation of gene expression using LumineX xMAP technology.Data from the assay component BSK_BT_xIL17A was analyzed at the endpoint, BSK_BT_xIL17A, in the positive analysis fitting direction relative to DMSO as the negative control and baseline of activity. Using a type of cytokine quantitation reporter, gain or loss-of-signal activity can be used to understand protein changes. To generalize the intended target to other relatable targets, this assay endpoint is annotated to the 'cytokine' intended target family, where the subfamily is 'interleukins'.
The levels of cell surface (or secreted, indicated by the prefix "s") biomarker endpoints were measured by ELISA. Overt cytotoxicity to cells in confluent adherent cultures (all systems other than the BT system) was assessed by measuring total protein levels using sulforhodamine B (SRB) staining in parallel cultures at the time of biomarker measurements, indicated as SRB endpoints. For proliferation assays for adherent cell types, individual cell types are cultured at sub-confluence and relative cell numbers quantified by SRB staining at time points optimized for each system (48 h: 3C and CASM3C systems; 72 h: BT and HDF3CGF systems; 96 h: SAg system). SRB was performed by staining cells with 0.1% SRB after fixation with 10% TCA and reading wells at 560 nm.Viability and proliferation of PBMC (T cells) was quantified by Alamar Blue reduction for the SAg and BT systems. For PBMC viability (referred to as PBMC Cytotoxicity within the assay endpoint names), cells were plated (75,000/well in a 96-well plate) and then chemical samples added for 1 h before addition of activators, SEB and TSST-1 (20 ng/mL final concentration each). Cells were incubated for 90 h. Then, Alamar Blue (20 uL/well) (Invitrogen, Cat DAL1100) was added for 6 h, and the plates were read with a fluorescence microplate reader at 546/580 nm (excitation/emission). For PBMC proliferation, cells were plated and activated as above but incubated for only 16 h prior to addition of Alamar Blue. Plates were read after 6 h.

Compound	outcome	AC50
FC(F)(F)C(F)(F)C(F)(F)C(F)(F)C(F)(F)C(F)(F)C(F)(F)C(F)(F)F	inactive	
FC(F)(I)C(F)(F)C(F)(F)C(F)(F)I		42.1 µM (active) and 50.4 µM (active) and 39.2 µM (active)
FC(F)(Br)C(F)(F)C(F)(F)C(F)(F)C(F)(F)C(F)(F)Br	inactive	
O[Si](c1ccccc1)(c1ccccc1)c1ccccc1		28.9 µM (active)
CC(=O)Nc1ccc(N=Nc2cc(C)ccc2O)cc1	inactive	
O=C(O)C(F)(OC(F)(F)C(F)(OC(F)(F)C(F)(OC(F)(F)C(F)(F)C(F)(F)F)C(F)(F)F)C(F)(F)F)C(F)(F)F (stereo not given)	inactive	
CS(C)(=O)=O	inactive	
O=C(O)C(F)(F)C(F)(F)OC(F)(F)F	inactive	
O=S(=O)(OCCOC(F)(F)F)C(F)(F)F	inactive	
O=C(O)C(F)(F)C(F)(F)C(F)F	inactive	
FC(F)(F)C(F)(F)C(F)(F)C(F)(F)C(F)(F)C(F)(F)C(F)(F)C(F)(F)CCS	inactive	
OCC(F)(F)C(F)(F)C(F)(F)C(F)(F)C(F)(F)C(F)F	inactive	
CCc1c(Br)c(Br)c(Br)c(Br)c1Br	inactive	
CCCCCCCOC(=O)c1ccccc1C(=O)OCCCCCCC	inactive	
C=CC(=O)OCC(F)(F)C(F)(F)C(F)(F)C(F)(F)C(F)(F)C(F)(F)C(F)(F)F	inactive	
N=C(N)C(F)(F)C(F)(F)C(F)(F)C(F)(F)C(F)(F)C(F)(F)C(F)(F)F	inactive	44.2 µM (active)
O=P(O)(O)OCCC(F)(F)C(F)(F)C(F)(F)C(F)(F)C(F)(F)C(F)(F)F	inactive	20.2 µM (active)
CCc1ccc(C(c2ccc(CC)cc2)C(Cl)Cl)cc1		28.8 µM (active)
FC(F)(F)C(F)(F)C(F)(F)C(F)(F)C(F)(F)CCI	inactive	

Compound	outcome	AC50
C#C[C@]1(O)CC[C@H]2[C@@H]3CCc4cc(OC)ccc4[C@H]3CC[C@@]21C	inactive	
CCCCCCC(C)OC(=O)CCCCC(=O)OC(C)CCCCCC (stereo not given)	inactive	
OCC(F)(F)C(F)(F)C(F)(F)C(F)(F)C(F)(F)C(F)(F)F	inactive	
FC(F)(F)C(F)(F)C(F)(F)C(F)(F)C(F)(F)C(F)(F)CCS	inactive	
O=C(O)C(F)(F)C(F)(F)C(F)(F)C(F)(F)C(F)(F)C(F)(F)C(F)(F)C(F)(F)C(F)(F)C(F)F	inactive	
O=C(O)C=C(C(F)(F)F)C(F)(F)F	inactive	
CCCCOCCOCCOC(=O)CCCCC(=O)OCCOCCOCCCC	inactive	
O=C(O)C(F)(F)C(F)(F)C(F)(F)C(F)(F)F	inactive	
OCCCC(F)(F)C(F)(F)C(F)(F)C(F)(F)C(F)(F)C(F)(F)C(F)(F)F		18.8 µM (active) and 36.4 µM (active)
OCCCC(F)(F)C(F)(F)C(F)(F)F	inactive	
FC(F)(F)C(F)(F)C(F)(F)N(C(F)(F)C(F)(F)C(F)(F)F)C(F)(F)C(F)(F)C(F)(F)F	inactive	
CC(C)(C)C(=O)CC(=O)C(F)(F)C(F)(F)C(F)(F)F	inactive	
O=S(=O)(O)C(F)(F)C(F)(F)C(F)(F)C(F)(F)C(F)(F)C(F)(F)C(F)(F)F	inactive	
O=S(=O)(OCC(F)F)C(F)(F)F	inactive	
CCCCCCCCC(F)(F)C(F)(F)C(F)(F)C(F)(F)C(F)(F)C(F)(F)F	inactive	
OCC(F)(F)C(F)(F)C(F)(F)F	inactive	
CCN(CC)c1ccc2c(C)cc(=O)oc2c1	inactive	
C=CC(F)(F)C(F)(F)C(F)(F)C(F)(F)C(F)(F)C(F)(F)C(F)(F)C(F)(F)C=C	inactive	
C=C(C)C(=O)OCC(F)(F)C(F)(F)C(F)(F)F	inactive	

Source: PubChem BioAssay (EPA / NIEHS)
